Some structures have more than one record in an assay (separate samples or runs), and their calls can disagree. Active and inactive are the calls of the source. How the source made its calls: active means hit-call score of the fitted dose curve at least 0.9, where 1 is the maximum; inactive means score below 0.9.
Test: ATG_M_32_CIS: Attagene CIS-FACTORIAL HepG2 Assay for M32 Transcription Factor (Internal Marker) (AID 2282949);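 further: background control marker of the multiplexed CIS panel rather than a real target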
Conditions: HepG2 Attagene cis-factorial M32 reporter, mRNA; actives raise or lower the signal
Procedure, shortened: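 Internal background marker read-out: RT-PCR/capillary electrophoresis fluorescence of reporter transcripts from transiently transfected HepG2 cells after 24 h chemical exposure. Activity fitted bidirectionally relative to DMSO negative control.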

Row | Compound | outcome | AC50
1 | C=C(C)C(=O)OCCC(F)(F)C(F)(F)C(F)(F)C(F)(F)C(F)(C(F)(F)F)C(F)(F)F | inactive | –
2 | CCCCCCCCCCCCCCCC[N+](C)(C)Cc1ccccc1 | inactive | –
3 | CC(C)(C)C(=O)CC(=O)C(F)(F)C(F)(F)C(F)(F)F | inactive | –
4 | C(=C(c1ccccc1)c1ccccc1)c1ccccc1 | inactive | –
5 | CCCCNc1ccccc1 | inactive | –
6 | O=C(O)C(F)(F)C(F)(F)C(F)(F)F | inactive | –
7 | FC(F)(F)C(F)(F)C(F)(F)N(C(F)(F)C(F)(F)C(F)(F)F)C(F)(F)C(F)(F)C(F)(F)F | inactive | –
8 | O=S(=O)(OCC(F)F)C(F)(F)F | inactive | –
9 | COC(OC(C)=O)c1ccccc1 (centres undefined) | inactive | –
10 | FC(F)(Br)C(F)(F)C(F)(F)C(F)(F)C(F)(F)C(F)(F)Br | inactive | –
11 | O=C(O)C(F)(OC(F)(F)C(F)(OC(F)(F)C(F)(F)C(F)(F)F)C(F)(F)F)C(F)(F)F (centres undefined) | inactive | –
12 | O=C(O)C(F)(F)C(F)(F)C(F)(F)C(F)(F)C(F)(F)C(F)(F)C(F)(F)C(F)(F)C(F)(F)C(F)(F)C(F)(F)C(F)(F)C(F)(F)F | inactive | –
13 | O=C(O)C(F)(F)C(F)(F)C(F)(F)C(F)(F)C(F)(F)C(F)(F)C(F)(F)C(F)(F)C(F)(F)C(F)F | inactive | –
14 | O=C(O)C(F)(F)C(F)(F)C(F)F | inactive | –
15 | CCCCCCOC(=O)c1ccccc1O | inactive | –
16 | NC(=O)C(F)(F)C(F)(F)C(F)(F)C(F)(F)F | inactive | –
17 | FC(F)(F)C(F)(F)C(F)(F)C(F)(F)C(F)(F)C(F)(F)CC1CO1 (centres undefined) | inactive | –

Row | Compound | outcome | AC50
18 | FC1CC(F)(F)C(F)(F)C1(F)F (centres undefined) | inactive | –
19 | CCCCOc1ccc(N)cc1 | inactive | –
20 | O=C(O)C(F)(F)C(F)(F)C(F)(F)C(F)(F)C(F)(F)C(F)(F)C(F)(F)C(F)(F)Cl | inactive | –
21 | CC(Cc1ccc(O)c(O)c1)C(C)Cc1ccc(O)c(O)c1 (centres undefined) | inactive | –
22 | FC(F)(F)C(F)(F)C(F)(F)C(F)(F)C(F)(F)C(F)(F)C(F)(F)I | inactive | –
23 | CCCCOCCOCCOC(=O)CCCCC(=O)OCCOCCOCCCC | inactive | –
24 | OCCCC(F)(F)C(F)(F)C(F)(F)C(F)(F)C(F)(F)C(F)(F)C(F)(F)F | inactive | 233 µM (active)
25 | CNC(=S)NC | inactive | –
26 | [Co] | inactive | –
27 | C=CC(F)(F)C(F)(F)C(F)(F)C(F)(F)C(F)(F)C(F)(F)C(F)(F)C(F)(F)C=C | inactive | –
28 | CCC(=O)OCCc1ccccc1 | inactive | –
29 | CC/C=C\CCOC(=O)c1ccccc1 | inactive | –
30 | O=C(C=Cc1ccccc1)OCC=Cc1ccccc1 | inactive | –
31 | CCCCCCCOC(=O)c1ccccc1C(=O)OCCCCCCC | inactive | –
32 | OCCCC(F)(F)C(F)(F)C(F)(F)F | inactive | –
33 | CCCCCCC(C)OC(=O)CCCCC(=O)OC(C)CCCCCC (centres undefined) | inactive | –
34 | OCC(F)(F)C(F)(F)C(F)(F)F | inactive | –

Test: ATG_M_06_CIS: Attagene CIS-FACTORIAL HepG2 Assay for M06 Transcription Factor (Internal Marker) (AID 2282950)
Conditions: HepG2 Attagene CIS-FACTORIAL M06 internal marker reporter; actives raise or lower the signal
Procedure, shortened: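 HepG2 liver cells, 24 h exposure. Reporter transcripts from transfected cis-element constructs quantified by RT-PCR/capillary electrophoresis fluorescence. Bidirectional curve fit against DMSO.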

Row | Compound | outcome
35 | C=C(C)C(=O)OCCC(F)(F)C(F)(F)C(F)(F)C(F)(F)C(F)(C(F)(F)F)C(F)(F)F | inactive
36 | CCCCCCCCCCCCCCCC[N+](C)(C)Cc1ccccc1 | inactive
37 | CC(C)(C)C(=O)CC(=O)C(F)(F)C(F)(F)C(F)(F)F | inactive
38 | C(=C(c1ccccc1)c1ccccc1)c1ccccc1 | inactive
39 | CCCCNc1ccccc1 | inactive
40 | O=C(O)C(F)(F)C(F)(F)C(F)(F)F | inactive
41 | FC(F)(F)C(F)(F)C(F)(F)N(C(F)(F)C(F)(F)C(F)(F)F)C(F)(F)C(F)(F)C(F)(F)F | inactive
42 | O=S(=O)(OCC(F)F)C(F)(F)F | inactive
43 | COC(OC(C)=O)c1ccccc1 (centres undefined) | inactive
44 | FC(F)(Br)C(F)(F)C(F)(F)C(F)(F)C(F)(F)C(F)(F)Br | inactive
45 | O=C(O)C(F)(OC(F)(F)C(F)(OC(F)(F)C(F)(F)C(F)(F)F)C(F)(F)F)C(F)(F)F (centres undefined) | inactive
46 | O=C(O)C(F)(F)C(F)(F)C(F)(F)C(F)(F)C(F)(F)C(F)(F)C(F)(F)C(F)(F)C(F)(F)C(F)(F)C(F)(F)C(F)(F)C(F)(F)F | inactive
47 | O=C(O)C(F)(F)C(F)(F)C(F)(F)C(F)(F)C(F)(F)C(F)(F)C(F)(F)C(F)(F)C(F)(F)C(F)F | inactive
48 | O=C(O)C(F)(F)C(F)(F)C(F)F | inactive
49 | CCCCCCOC(=O)c1ccccc1O | inactive
50 | NC(=O)C(F)(F)C(F)(F)C(F)(F)C(F)(F)F | inactive
51 | FC(F)(F)C(F)(F)C(F)(F)C(F)(F)C(F)(F)C(F)(F)CC1CO1 (centres undefined) | inactive

Row | Compound | outcome
52 | FC1CC(F)(F)C(F)(F)C1(F)F (centres undefined) | inactive
53 | CCCCOc1ccc(N)cc1 | inactive
54 | O=C(O)C(F)(F)C(F)(F)C(F)(F)C(F)(F)C(F)(F)C(F)(F)C(F)(F)C(F)(F)Cl | inactive
55 | CC(Cc1ccc(O)c(O)c1)C(C)Cc1ccc(O)c(O)c1 (centres undefined) | inactive
56 | FC(F)(F)C(F)(F)C(F)(F)C(F)(F)C(F)(F)C(F)(F)C(F)(F)I | inactive
57 | CCCCOCCOCCOC(=O)CCCCC(=O)OCCOCCOCCCC | inactive
58 | OCCCC(F)(F)C(F)(F)C(F)(F)C(F)(F)C(F)(F)C(F)(F)C(F)(F)F | inactive
59 | CNC(=S)NC | inactive
60 | [Co] | inactive
61 | C=CC(F)(F)C(F)(F)C(F)(F)C(F)(F)C(F)(F)C(F)(F)C(F)(F)C(F)(F)C=C | inactive
62 | CCC(=O)OCCc1ccccc1 | inactive
63 | CC/C=C\CCOC(=O)c1ccccc1 | inactive
64 | O=C(C=Cc1ccccc1)OCC=Cc1ccccc1 | inactive
65 | CCCCCCCOC(=O)c1ccccc1C(=O)OCCCCCCC | inactive
66 | OCCCC(F)(F)C(F)(F)C(F)(F)F | inactive
67 | CCCCCCC(C)OC(=O)CCCCC(=O)OC(C)CCCCCC (centres undefined) | inactive
68 | OCC(F)(F)C(F)(F)C(F)(F)F | inactive
